# Assay results: the supplement of paper PMC11741263, “Chemoproteomic Profiling of C. albicans for Characterization of Anti-fungal Kinase Inhibitors” (bioRxiv, 2025)
# Key:
# Assay in all cases: MIB bead binding, log2 fold change vs DMSO (log2 ratio); higher = less competition (weaker engagement)
# ATG1 = biological target: T1, ATG1 (UniProt Q5A649)
# T1 sequence (whole entry): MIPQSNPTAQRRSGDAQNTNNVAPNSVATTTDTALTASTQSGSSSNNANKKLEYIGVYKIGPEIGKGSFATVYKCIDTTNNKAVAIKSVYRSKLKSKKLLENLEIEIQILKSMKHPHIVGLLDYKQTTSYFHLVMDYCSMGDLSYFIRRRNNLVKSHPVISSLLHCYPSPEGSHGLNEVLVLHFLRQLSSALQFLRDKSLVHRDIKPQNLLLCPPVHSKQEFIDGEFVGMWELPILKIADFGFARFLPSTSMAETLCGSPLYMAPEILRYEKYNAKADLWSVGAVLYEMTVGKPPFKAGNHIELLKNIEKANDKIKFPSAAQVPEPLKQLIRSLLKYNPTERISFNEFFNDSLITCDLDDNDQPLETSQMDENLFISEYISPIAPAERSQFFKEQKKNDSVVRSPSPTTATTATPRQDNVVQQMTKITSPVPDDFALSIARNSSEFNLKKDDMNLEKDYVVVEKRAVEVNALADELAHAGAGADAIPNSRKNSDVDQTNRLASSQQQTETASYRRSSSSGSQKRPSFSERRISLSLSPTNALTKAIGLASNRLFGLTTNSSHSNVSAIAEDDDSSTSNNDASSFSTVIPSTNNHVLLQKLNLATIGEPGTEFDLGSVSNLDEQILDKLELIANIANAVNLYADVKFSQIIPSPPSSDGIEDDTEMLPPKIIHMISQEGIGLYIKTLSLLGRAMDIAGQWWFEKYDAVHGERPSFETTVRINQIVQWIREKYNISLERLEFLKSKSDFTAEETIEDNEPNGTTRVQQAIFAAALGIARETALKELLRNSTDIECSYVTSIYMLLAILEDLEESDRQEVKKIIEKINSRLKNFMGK
# PKC1 = biological target: T2, PKC1 (UniProt P43057)
# T2 sequence (whole entry): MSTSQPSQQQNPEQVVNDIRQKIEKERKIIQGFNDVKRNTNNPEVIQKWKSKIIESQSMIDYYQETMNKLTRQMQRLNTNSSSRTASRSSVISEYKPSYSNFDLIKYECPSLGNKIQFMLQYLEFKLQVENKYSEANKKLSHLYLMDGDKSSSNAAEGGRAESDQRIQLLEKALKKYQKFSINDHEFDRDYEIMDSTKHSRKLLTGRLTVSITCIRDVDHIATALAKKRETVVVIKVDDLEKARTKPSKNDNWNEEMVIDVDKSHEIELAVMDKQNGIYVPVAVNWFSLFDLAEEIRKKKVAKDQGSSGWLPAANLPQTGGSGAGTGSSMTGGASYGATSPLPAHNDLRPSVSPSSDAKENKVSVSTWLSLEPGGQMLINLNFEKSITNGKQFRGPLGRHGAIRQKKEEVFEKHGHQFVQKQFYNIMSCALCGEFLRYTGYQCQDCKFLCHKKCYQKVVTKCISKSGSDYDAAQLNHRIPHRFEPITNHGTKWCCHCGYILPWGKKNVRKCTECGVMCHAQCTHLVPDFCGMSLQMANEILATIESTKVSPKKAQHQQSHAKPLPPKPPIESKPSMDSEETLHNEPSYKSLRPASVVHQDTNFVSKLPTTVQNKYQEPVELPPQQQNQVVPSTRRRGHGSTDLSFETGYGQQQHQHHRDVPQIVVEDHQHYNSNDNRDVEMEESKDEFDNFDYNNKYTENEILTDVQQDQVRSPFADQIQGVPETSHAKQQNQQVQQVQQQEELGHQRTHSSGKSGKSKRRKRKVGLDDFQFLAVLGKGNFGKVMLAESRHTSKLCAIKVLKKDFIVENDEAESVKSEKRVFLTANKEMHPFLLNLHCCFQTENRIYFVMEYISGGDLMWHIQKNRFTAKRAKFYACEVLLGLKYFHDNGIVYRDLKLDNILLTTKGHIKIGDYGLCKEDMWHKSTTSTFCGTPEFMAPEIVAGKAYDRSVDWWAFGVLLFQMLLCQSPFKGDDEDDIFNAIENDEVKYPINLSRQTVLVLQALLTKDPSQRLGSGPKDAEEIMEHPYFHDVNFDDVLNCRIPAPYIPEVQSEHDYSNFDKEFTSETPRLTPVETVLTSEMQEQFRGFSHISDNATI
# PKH2 = biological target: T3, PKH2 (UniProt Q5A3P6)
# T3 sequence (whole entry): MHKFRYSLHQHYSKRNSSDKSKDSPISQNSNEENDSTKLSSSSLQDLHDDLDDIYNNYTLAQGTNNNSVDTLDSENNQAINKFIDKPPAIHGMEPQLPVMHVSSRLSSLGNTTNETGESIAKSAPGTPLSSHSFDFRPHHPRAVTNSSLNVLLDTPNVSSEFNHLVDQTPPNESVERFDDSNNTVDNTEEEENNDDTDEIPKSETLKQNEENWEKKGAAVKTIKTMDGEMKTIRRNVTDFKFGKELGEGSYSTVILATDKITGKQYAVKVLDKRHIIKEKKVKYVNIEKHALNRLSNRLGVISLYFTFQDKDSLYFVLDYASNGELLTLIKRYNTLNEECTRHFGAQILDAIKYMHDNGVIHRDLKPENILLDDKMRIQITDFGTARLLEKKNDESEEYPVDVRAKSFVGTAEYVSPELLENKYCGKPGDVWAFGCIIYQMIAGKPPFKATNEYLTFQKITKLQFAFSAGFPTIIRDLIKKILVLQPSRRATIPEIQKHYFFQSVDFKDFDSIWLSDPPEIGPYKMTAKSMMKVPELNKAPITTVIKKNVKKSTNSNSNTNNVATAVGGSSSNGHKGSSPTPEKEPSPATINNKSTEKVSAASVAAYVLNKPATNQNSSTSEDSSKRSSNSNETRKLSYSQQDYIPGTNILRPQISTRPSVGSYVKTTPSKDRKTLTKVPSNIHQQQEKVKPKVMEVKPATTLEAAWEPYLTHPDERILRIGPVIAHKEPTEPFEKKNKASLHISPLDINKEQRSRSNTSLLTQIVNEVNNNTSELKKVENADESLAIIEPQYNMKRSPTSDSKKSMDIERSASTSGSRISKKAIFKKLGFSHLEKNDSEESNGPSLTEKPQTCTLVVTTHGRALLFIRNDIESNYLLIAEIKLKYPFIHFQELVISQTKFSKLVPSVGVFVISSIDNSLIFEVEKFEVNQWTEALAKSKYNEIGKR
smiles,measurement,setting,value
Cc1[nH]nc2ccc(-c3cc(OC[C@@H](N)Cc4ccccc4)cnc3-c3ccoc3)cc12,MIB bead binding (log2),ATG1; 0.1 µM,-0.123
same,MIB bead binding (log2),ATG1; 1 µM,-0.147
same,MIB bead binding (log2),ATG1; 10 µM,-0.524
same,MIB bead binding (log2),PKC1; 0.1 µM,-0.235
same,MIB bead binding (log2),PKC1; 1 µM,0.00546
same,MIB bead binding (log2),PKC1; 10 µM,-0.233
same,MIB bead binding (log2),PKH2; 0.1 µM,-0.165
same,MIB bead binding (log2),PKH2; 1 µM,-0.0865
same,MIB bead binding (log2),PKH2; 10 µM,-0.756
